Several values for one entry are separate records, joined by “and”; a condition that tells them apart may be missing. Equal values may be shown once. Records with an inconclusive call do not appear. A call without a number means that no potency is given here. Activity calls are given as the source filed them. Unless noted, calls come from the whole dose curve; as a rule, active = well fitted curve in the direction sought with a large enough effect; inconclusive = small, poorly fitted or top-dose-only effect, or another doubt; inactive = no such curve, though single readings can be large; an effect the other way counts as inactive or inconclusive.
How the values were obtained:
[1] = Primary qHTS for inhibitors of La Crosse Virus (LACV) - induced cell death in SH-SY5Y cells (AID 1508616);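 note: top concentration of the series differs between compounds; higher means more rescue of cells from virus-induced death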
Procedure, shortened: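 SH-SY5Y, 6000 cells/well; cpd via pin tool in DMSO; LACV 0.01 MOI; 6 d 37C 5% CO2; ATPLite, 5 min RT; luminescence normalized to ±virus DMSO controls.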

[2] = target: Calcium and integrin-binding protein 1 (Homo sapiens) (UniProt Q99828); assay: Primary qHTS for Identification of Calcium Integrin Binding Protein 1 (CIB1) Competitor (AID 1508620);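 note: GST tagged CIB1 binding a fluorescein labelled alphaIIb integrin peptide tracer; top concentration of the series differs between compounds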
Procedure, shortened: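 CIB1-GST (1 uM final) and compound incubated 15 min at room temperature before adding FITC-alphaIIb peptide tracer (100 nM final). Competition for binding read by fluorescence polarization (ex 480, em 540) after another 15 min at room temperature.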

[3] = Primary qHTS for small molecule stabilizers of the endoplasmic reticulum resident proteome: Secreted ER Calcium Modulated Protein (SERCaMP) assay (AID 1508630)
Procedure, shortened: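 The SH-SY5Y reporter protocol was run at 3 concentrations up to 38.3 uM (primary) or 11 concentrations (follow-up): 16 h compound, 100 nM thapsigargin for 4 h, then extracellular luciferase luminescence.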

[4] = target: Cytochrome P450 2C9 (Homo sapiens) (UniProt P11712); assay: Cytochrome P450 family 2 subfamily C member 9 (CYP2C9) small molecule antagonists: luciferase biochemical (cell-free) qHTS assay (AID 1645842; active = well fitted curve in the direction sought with a large enough effect in the repeat runs; an effect the other way counts as inactive or inconclusive; note: nearly all actives have a fitted effect of over 55% in size; note: potency is the fitted concentration of half-maximal effect)
Procedure, shortened: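 P450-Glo CYP2C9 system: proluciferin substrate with enzyme in mix containing 0.4% BSA, 10 min at room temperature, then NADPH regeneration solution added and incubated 1 h at 37C. Detection reagent stopped reaction; luminescence read after 20 min as RLU.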

[5] = Cytotoxicity counterscreen for inhibitors of SARS-CoV-2 cell entry (AID 1645845; calls by dose curve; note: nearly all actives have a fitted effect of over 50% in size)
Procedure, shortened: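 ATP-content luminescence (ATPLite 1step, 15 min RT) read after 48 h compound exposure of Expi293F cells stably expressing human ACE2; normalized to cells-only wells and media-only wells.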

[6] = Primary qHTS for inhibitors of nuclear receptor binding SET domain protein 2 (NSD2) in an isogenic RCH-ACV NSD2 p.E1099K mutant (9B) (AID 1645876); note: nearly all actives have a fitted effect of over 70% in size; note: potency is the fitted concentration of half-maximal effect
[7] = A High-Content qHTS Against Drug Library for the Identification of Small Molecules that Inhibit DYT1 Early Onset Primary Dystonia-Associated Cell Pathology (AID 1645839; calls by dose curve)
Procedure, shortened: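 High-content imaging quantified EGFP-TorsinA mislocalization in HEK293-derived cells inducibly expressing DYT1 mutant torsinA, after 48 h exposure to compound given together with tetracycline induction. Cell count served as a toxicity channel alongside %pathology.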

[8] = target: Cytochrome P450 2D6 (Homo sapiens) (UniProt P10635); assay: Cytochrome P450 family 2 subfamily D member 6 (CYP2D6) small molecule antagonists: luciferase biochemical (cell-free) qHTS assay (AID 1645840; active = well fitted curve in the direction sought with a large enough effect in the repeat runs; an effect the other way counts as inactive or inconclusive; note: nearly all actives have a fitted effect of over 55% in size; note: potency is the fitted concentration of half-maximal effect)
Procedure, shortened: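 P450-Glo CYP2D6 system: proluciferin substrate converted by enzyme to luciferin, read by luminescence proportional to activity. Enzyme-substrate mix with compound 10 min at room temperature, then NADPH regeneration 1 h before detection reagent.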

[9] = Primary qHTS to identify inhibitors of SARS-CoV-2 cell entry (AID 1645846; calls by dose curve; note: nearly all actives have a fitted effect of over 45% in size; note: potency is the fitted concentration of half-maximal effect); conditions: activity change, negative = inhibition: at 57.1 µM (top of the series) unless noted
Procedure, shortened: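 HEK293 cells stably expressing human ACE2, pre-treated 1 h with compound, then infected with MLV particles pseudotyped with Wuhan-Hu-1 spike (C-terminal 19-aa truncation). Luciferase luminescence after 48 h at 37 °C, normalised to spike PP and bald PP.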

Chain of Cytochrome P450 2D6 (Homo sapiens) (P10635 whole entry, looked up): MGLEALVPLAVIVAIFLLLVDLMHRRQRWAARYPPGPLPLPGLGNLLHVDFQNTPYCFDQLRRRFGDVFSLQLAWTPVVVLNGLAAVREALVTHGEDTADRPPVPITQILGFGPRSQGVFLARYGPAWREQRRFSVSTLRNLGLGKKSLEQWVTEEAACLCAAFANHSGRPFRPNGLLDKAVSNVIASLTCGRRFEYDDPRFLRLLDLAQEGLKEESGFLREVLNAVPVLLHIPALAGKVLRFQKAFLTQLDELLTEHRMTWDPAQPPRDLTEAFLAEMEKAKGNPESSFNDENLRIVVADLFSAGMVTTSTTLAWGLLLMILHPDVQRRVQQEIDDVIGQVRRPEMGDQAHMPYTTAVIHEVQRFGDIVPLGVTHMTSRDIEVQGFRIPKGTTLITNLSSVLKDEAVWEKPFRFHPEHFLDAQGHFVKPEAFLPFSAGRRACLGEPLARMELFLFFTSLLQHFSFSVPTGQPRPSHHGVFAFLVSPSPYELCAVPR
Chain of Cytochrome P450 2C9 (Homo sapiens) (P11712 whole entry, looked up): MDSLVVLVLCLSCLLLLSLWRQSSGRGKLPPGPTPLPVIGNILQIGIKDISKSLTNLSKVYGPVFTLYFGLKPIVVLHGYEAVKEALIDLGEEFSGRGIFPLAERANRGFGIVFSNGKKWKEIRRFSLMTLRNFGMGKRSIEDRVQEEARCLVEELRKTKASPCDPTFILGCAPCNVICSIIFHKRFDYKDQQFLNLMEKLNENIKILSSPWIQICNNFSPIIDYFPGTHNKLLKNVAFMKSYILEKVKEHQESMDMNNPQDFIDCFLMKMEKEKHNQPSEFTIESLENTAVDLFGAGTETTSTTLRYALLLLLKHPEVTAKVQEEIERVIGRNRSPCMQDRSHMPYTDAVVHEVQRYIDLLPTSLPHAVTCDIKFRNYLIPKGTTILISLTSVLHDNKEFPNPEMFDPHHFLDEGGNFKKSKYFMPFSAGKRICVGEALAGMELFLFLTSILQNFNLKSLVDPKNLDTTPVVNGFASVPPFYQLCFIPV
Chain of Calcium and integrin-binding protein 1 (Homo sapiens) (Q99828 whole entry, looked up): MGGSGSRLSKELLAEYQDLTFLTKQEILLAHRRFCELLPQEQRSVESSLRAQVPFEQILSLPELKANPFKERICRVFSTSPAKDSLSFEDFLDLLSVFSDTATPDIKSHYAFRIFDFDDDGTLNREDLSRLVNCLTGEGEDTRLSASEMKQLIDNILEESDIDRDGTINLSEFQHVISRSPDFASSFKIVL

Structure (SMILES)	outcome [1]	Potency [2]	outcome [3]	Potency [4]	Potency [5]	Potency [6]	outcome [7]	Potency [8]	activity change, negative = inhibition [9] [%]	Potency [9]
C=CCOC(Cn1ccnc1)c1ccc(Cl)cc1Cl (stereo not given)	inactive	inactive	inactive	0.683 µM (active)	inactive	23.7 µM (active)				
CC(Cc1ccc2c(c1)OCO2)NO (stereo not given)	inactive	inactive	inactive			inactive	inactive			
O=C(N[C@H]1N=C(c2ccccc2F)c2cccc3c2N(CC3)C1=O)c1cc2ccccc2[nH]1	inactive	inactive		6.92 µM (active)	inactive		inactive	inactive		
CCC(=O)O[C@H]1CC[C@H]2[C@@H]3CCC4=CC(=O)CC[C@]4(C)[C@H]3CC[C@]12C	inactive	inactive	inactive	24.5 µM (active) and 10.7 µM (active)	inactive	23.7 µM (active)				
COc1cc(CC(C)N)c(OC)cc1Br (stereo not given)	inactive	inactive	inactive	inactive		10.1 µM (active)		29.2 µM (active)		
COP(=O)(OC)C(O)C(Cl)(Cl)Cl (stereo not given)	inactive	inactive	inactive		inactive	inactive	inactive		-13.6	
C[C@]12CC[C@H]3[C@@H](CCC4=CC(=O)CC[C@@]43C)[C@@H]1CC[C@@H]2C(=O)O	inactive	inactive		inactive		inactive	inactive	inactive		
Cc1ncc2n1-c1ccc(Cl)cc1C(c1ccccc1F)=NC2	inactive	inactive	inactive			23.7 µM (active)	inactive			
Cc1nnc2n1-c1sc(CCc3ccc(CC(C)C)cc3)cc1C(c1ccccc1Cl)=NC2C (stereo not given)	inactive	inactive	inactive	15.5 µM (active)		7.5 µM (active)		27.5 µM (active)		22.4 µM (active)
CN1CCc2cc(Cl)c(O)cc2[C@H]2c3ccccc3CC[C@@H]21	inactive	inactive		inactive			inactive	0.001 µM (active)		
COc1ccc2c(C(=O)c3ccc(Cl)cc3)c(C)n(CC(=O)O)c2c1	inactive	inactive	inactive			inactive	inactive			
C[C@H](N)[C@H](O)c1ccc(O)c(O)c1	inactive	inactive	inactive		inactive	inactive	inactive		-20.4	
C[C@H](CN1CCOCC1)C(C(=O)N1CCCC1)(c1ccccc1)c1ccccc1	inactive	inactive				inactive	inactive	38.6 µM (active)		
CCc1ccc(C2CCNCC2)cc1	inactive	inactive		inactive		inactive	inactive	0.347 µM (active)		
C[C@]12Cc3nonc3C[C@@H]1CC[C@@H]1[C@@H]2CC[C@@]2(C)[C@H]1CC[C@]2(C)O	inactive	inactive	inactive			21.1 µM (active)	inactive			
Cc1cccc(Cc2cnc[nH]2)c1C	inactive	inactive			inactive		inactive	0.871 µM (active)	-1.14	
O=c1n(Cl)c(=O)n(Cl)c(=O)n1Cl	inactive	inactive		inactive	inactive	inactive	inactive	inactive	1.05	
O=C(O)CCCCCCNC1c2ccccc2CCc2ccccc21	inactive	inactive	inactive			inactive	inactive			
CCN(CC)Cc1nccn1-c1ccc([N+](=O)[O-])cc1C(=O)c1ccccc1Cl	inactive	inactive			inactive		inactive	1.95 µM (active)		
O=C1CN2CCOC2(c2ccccc2Cl)c2cc(Cl)ccc2N1 (stereo not given)	inactive	inactive	inactive	inactive	inactive	inactive			-6.92	
CC1N=C(N)OC1c1ccccc1 (stereo not given)	inactive	inactive					inactive	4.92 µM (active)		
CCS(=O)(=O)C(C)(C)S(=O)(=O)CC	inactive	inactive	inactive			inactive	inactive			
CC(C)NCC(O)c1ccc(N)c(C#N)c1 (stereo not given)	inactive	inactive	inactive			inactive	inactive			
CN1CCC(N(Cc2ccccc2)c2ccccc2)CC1	inactive	inactive		inactive			inactive	0.11 µM (active)		
O=C(CCl)c1ccc(Cl)cc1Cl	inactive	inactive	inactive			inactive		inactive		
CNC(=O)Oc1cccc2ccccc12	inactive	inactive		inactive	inactive		inactive	inactive		inactive
Nc1ccccc1C(=O)OCC(O)CO (stereo not given)	inactive	inactive			inactive	inactive		inactive	-1.98	
Cc1ccc(N=CN(C)C=Nc2ccc(C)cc2C)c(C)c1	inactive	inactive			inactive	inactive	inactive		-12.8	
COc1ccc2c3c1O[C@H]1[C@@H](O)C=C[C@H]4[C@@H](C2)N(C)CC[C@@]341		inactive	inactive	inactive		6.72 µM (active)				
